Screens from PubChem.
Sampled rows, rich in hits. Any-hit rate of the full collection: about 27%.
CYP2C9 activ – human CYP2C9 activators, primary screen, biochemical, luminescence; actives 1.4% (n = 96,000); recombinant CYP2C9, luciferin-H conversion; active compounds read high; factor 1 = untreated enzyme, 0 = blocked; AID 1024, 2008; activation factor at 5 µM;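 active means activation factor of 2 or more for CYP2C9 at a 5 µM dose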;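 further: 0 = sulfaphenazole-blocked wells and 1 = vehicle-only wells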
CYP2C9 inhib – blockers of cytochrome P450 2C9 activity – biochemical, luminescence, ADME assay, primary screen; CYP2C9 Supersomes, luciferin-H conversion; inhibition, % at 5 µM; actives 20% (n = 96,000); AID 777, 2007;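 active means blocking of liver enzyme CYP2C9 beyond about 50% at 5 µM, limit read from the data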
CYP2C19 activ – human CYP2C19 activators, primary screen, biochemical, luminescence; 96,000 tested, under 10 active; recombinant CYP2C19, luciferin-H EGE luminescence; active compounds read high; 0 = fully inhibited enzyme, 1 = untreated enzyme; activation factor at 5 µM; Cytochrome P450 2C19 (Homo sapiens), P33261;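 active means activation factor of at least 2 at 5 µM in the primary screen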;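 further: 0 = wells with 2.5 mM tranylcypromine and 1 = vehicle-only wells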
sEH inh – soluble epoxide hydrolase inhibitors, primary screen, biochemical, human sEH | recombinant human sEH enzymatic activity assay | inhibition, % at 2 µM | actives 0.34% (n = 91,000) | AID 707, 2007; in the data active means inhibition above about 80%
Target sequence (P34913 whole entry, looked up): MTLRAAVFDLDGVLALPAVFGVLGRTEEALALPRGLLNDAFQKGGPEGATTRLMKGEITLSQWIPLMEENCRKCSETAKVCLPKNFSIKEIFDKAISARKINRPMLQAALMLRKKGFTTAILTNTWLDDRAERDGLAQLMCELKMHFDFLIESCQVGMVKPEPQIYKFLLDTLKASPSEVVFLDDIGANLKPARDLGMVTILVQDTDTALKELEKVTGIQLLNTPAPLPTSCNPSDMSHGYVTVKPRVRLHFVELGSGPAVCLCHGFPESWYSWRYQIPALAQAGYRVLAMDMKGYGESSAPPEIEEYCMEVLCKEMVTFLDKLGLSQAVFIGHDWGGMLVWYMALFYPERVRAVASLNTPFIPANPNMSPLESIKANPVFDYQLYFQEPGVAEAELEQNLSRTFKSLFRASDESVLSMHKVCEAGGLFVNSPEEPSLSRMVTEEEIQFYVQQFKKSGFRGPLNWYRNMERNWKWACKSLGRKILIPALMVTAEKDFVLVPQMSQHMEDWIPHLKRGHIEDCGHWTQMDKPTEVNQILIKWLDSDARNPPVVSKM
sEH act – soluble epoxide hydrolase activators, primary screen, biochemical, human sEH | purified human sEH enzymatic activity, activator screen | activation, % at 2 µM | AID 717, 2007 | Bifunctional epoxide hydrolase 2 (Homo sapiens), P34913 | actives 0.04% (n = 91,000); in the data active means activation above about 37%
CYP2C19 inh – blockers of cytochrome P450 2C19 activity – biochemical, luminescence, ADME assay, primary screen; CYP2C19 Supersomes, luciferin-H EGE luminescence, 30 min; P33261; actives 21% (n = 96,000); inhibition, % at 5 µM;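 active means CYP2C19 inhibition above a set limit at 5 µM in the primary screen, cut at about 50% in these data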;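 further: plate controls were negative control wells for no effect and 2.5 mM tranylcypromine positive control for full effect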
* = called active by the depositor; . = no result given.

SMILES | CYP2C9 activ | CYP2C9 inhib | CYP2C19 activ | sEH inh | sEH act | CYP2C19 inh
CCCOc1ccc(C(C)(O)CN2CCOCC2)cc1 (stereo not given) | 0.6 | 44 | 0.5 | -5 | 4 | 54*
Cc1ccccc1OCCn1nc(C(=O)O)c2ccccc2c1=O | 0.5 | 47 | 0.5 | 4 | -5 | 54*
O=C(O)c1cc2sccc2s1 | 0.9 | 8 | 0.9 | -8 | 7 | 6
CN(c1cccc(Cl)c1)S(=O)(=O)c1cccc(C(=O)NC2=NCCS2)c1 | 0.2 | 82* | 0.3 | 12 | -9 | 74*
COc1cc(C)nc(N(C)S(=O)(=O)c2ccccc2Cl)n1 | 0.8 | 23 | 0.3 | 2 | 1 | 73*
CCC(=O)c1ccc(OCCn2cncn2)cc1 | 0.3 | 67* | 0.5 | 0 | 2 | 52*
CC(=O)c1cccc(NC(=O)NCCS(C)=O)c1 (stereo not given) | 1.1 | -11 | 1.1 | -11 | 9 | -14
COc1cccc(CN2C(=O)N(C(C)C)C(N(O)C(=O)NC(C)C)C2(C)C)c1OC (stereo not given) | 0.9 | 11 | 1 | 10 | -7 | -1
Oc1ccc(Br)cc1/C=N/n1cnc2ccccc21 | 0.3 | 71* | 0.9 | -7 | 5 | 6
CCC(=O)N1CCN(c2ccccc2NC(=O)Cc2ccccc2)CC1 | 0.6 | 42 | 0.4 | 12 | -14 | 59*
CC(NC(=O)Nc1ccccc1O)(C(F)(F)F)C(F)(F)F | 1 | -4 | 0.7 | 5 | -5 | 27
CC(=O)c1cccc(NC(=O)Nc2ccc3c(c2)N(C)C(=O)CS3)c1 | 0.4 | 59* | 0.3 | 31 | -30 | 68*
C=CCSc1nnc(-c2cc3c(-c4ccccc4)nn(C)c3s2)n1C | 0.7 | 33 | 0.5 | -2 | 3 | 55*
O=C(Nc1ccc(N2C(=O)C3C4C=CC(C4)C3C2=O)cc1)Nc1cccnc1 (stereo not given) | 0.4 | 60* | 0.9 | 13 | -13 | 5
Cc1cc(C)c(S(=O)(=O)Nc2ccc(O)cc2)c(C)c1 | 0.9 | 9 | 0.3 | -17 | 18 | 71*
Cc1noc(NS(=O)(=O)c2ccc(NC(=O)CCCOc3ccc(Cl)cc3Cl)cc2)c1C | . | . | . | -3 | 4 | .
CCN(CC)S(=O)(=O)c1ccc(Nc2nc3ccccc3n3nnnc23)cc1 | 0.4 | 63* | 0.8 | . | . | 23
O=C(NCC(=O)N(c1ccc2c(c1)OCCO2)C(C(=O)NC1CCCC1)c1ccco1)c1ccco1 (stereo not given) | . | . | . | 7 | -8 | .
CC1(c2ccccc2)NC(=O)N(CC(=O)NC(=O)NCc2ccco2)C1=O (stereo not given) | 0.9 | 11 | 0.9 | -1 | 5 | 7
COc1ccccc1N1CCN(/N=C/c2c(C)nn(-c3ccccc3)c2C)CC1 | 0.8 | 16 | 0.8 | 0 | -2 | 21
Cc1nc(SCC(=O)Nc2ccccc2)c2oc3ccccc3c2n1 | 0.2 | 80* | 0.5 | -2 | 0 | 51*
CCOC(=O)c1csc(NC(=O)CSc2nnnn2CC)n1 | 0.9 | 8 | 1 | 4 | -5 | 4
COCCNC(=O)CSc1nc2cc3c(cc2c(=O)n1Cc1ccco1)OCO3 | 0.5 | 53* | 0.1 | 6 | -3 | 93*
CCN(CC)c1ccc(/C=N/n2c(C)cc(C)cc2=O)cc1 | 1.4 | -40 | 0.5 | 1 | 0 | 46
O=c1oc2ccccc2c(Nc2ccc(O)cc2)c1[N+](=O)[O-] | 0.7 | 32 | 0.7 | 3 | 0 | 34
COc1cc(NS(=O)(=O)c2ccc(NC(=O)COc3ccccc3Cl)cc2)nc(OC)n1 | 0 | 96* | 0.1 | 25 | -24 | 86*
CN(C)CCNC(=O)C(C(=O)c1ccc(F)cc1)n1ccccc1=O (stereo not given) | 0.9 | 8 | 0.9 | -1 | 1 | 11
CCCCC(c1nnnn1Cc1ccco1)N1CCN(c2nc3ccccc3s2)CC1 (stereo not given) | 0.1 | 91* | 0.1 | 0 | 0 | 95*
O=C(NCCc1c[nH]c2ccccc12)Nc1cccc2ccccc12 | 1.6 | -62 | 0.1 | 44 | -45 | 86*
